For four compounds, outcome and AC50 results are on record in PubChem BioAssay (EPA / NIEHS).

The source made the active and inactive calls. How the source made its calls: active means hit-call score of the fitted dose curve at least 0.9, where 1 is the maximum; inactive means score below 0.9.

Experiment [1] in a line: ATG_GLI_CIS: Attagene CIS-FACTORIAL HepG2 Assay for human Zinc Finger Protein GLI1 (AID 2282945). The following applies: HepG2, Attagene cis-factorial reporter mRNA, GLI element; actives raise or lower the signal. In outline: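 Bidirectional curve fits relative to DMSO, using reporter mRNA levels from RT-PCR plus capillary electrophoresis. Cells were HepG2 transiently carrying cis-regulated reporter constructs, harvested 24 h after dosing.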

Experiment [2] concerns the target Bile acid receptor (Homo sapiens) (UniProt Q96RI1). In words: ATG_IR1_CIS: Attagene CIS-FACTORIAL HepG2 Assay for human Nuclear Receptor Subfamily 1 Group H Member 4 (NR1H4), IR1 submotif (AID 2282946). Conditions: IR1 reporter transcription, actives raise or lower the signal. The essentials:
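Cells (human HepG2) carry transiently transfected cis-promoter reporter transcription units. Compounds are incubated 24 h, total RNA is reverse-transcribed and amplified, and labelled fragments are resolved by capillary electrophoresis. Curves use DMSO as baseline.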

Experiment [3] is described as follows: ATG_GRE_CIS: Attagene CIS-FACTORIAL HepG2 Assay for human Glucocorticoid Response Elements (GRE) (AID 2282947). The following applies: HepG2 GRE cis-reporter, Attagene multiplex mRNA; actives raise or lower the signal. In outline:
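Assay uses human hepatoma HepG2 cells transfected with cis-promoter reporter units, exposed 24 h. mRNA from reporters detected by RT-PCR plus capillary electrophoresis; DMSO serves as negative control and baseline.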

Experiment [4] is described as follows: ATG_ISRE_CIS: Attagene CIS-FACTORIAL HepG2 Assay for human Interferon Regulatory Factor 1 (IRF1) binding to an Interferon-Stimulated Response Element (ISRE) (AID 2282948). Conditions: HepG2 ISRE cis-reporter (Attagene), mRNA transcription readout; actives raise or lower the signal. In outline: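 Transfected HepG2 (multiple reporter transcription units, cis elements) dosed 24 h. RNA → oligo(dT) RT → PCR → 6-FAM primer extension → HpaI → CE. DMSO = negative control/baseline.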

The nature of experiment [5]: ATG_M_32_CIS: Attagene CIS-FACTORIAL HepG2 Assay for M32 Transcription Factor (Internal Marker) (AID 2282949).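 Further: background control marker of the multiplexed CIS panel rather than a real target.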 The following applies: HepG2 Attagene cis-factorial M32 reporter, mRNA; actives raise or lower the signal. The essentials: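 Internal background marker read-out: RT-PCR/capillary electrophoresis fluorescence of reporter transcripts from transiently transfected HepG2 cells after 24 h chemical exposure. Activity fitted bidirectionally relative to DMSO negative control.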

Experiment [6] can be described thus: ATG_M_06_CIS: Attagene CIS-FACTORIAL HepG2 Assay for M06 Transcription Factor (Internal Marker) (AID 2282950). The following applies: HepG2 Attagene CIS-FACTORIAL M06 internal marker reporter; actives raise or lower the signal. In outline: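 Measured 24 h post-dosing in transiently transfected HepG2 cells, this internal-marker endpoint reports reporter mRNA via RT-PCR with fluorescent primer extension and capillary electrophoresis. DMSO served as negative control and baseline for bidirectional fitting.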

The target of experiment [7] is Hypoxia-inducible factor 1-alpha (Homo sapiens) (UniProt Q16665). In words: ATG_HIF1a_CIS: Attagene CIS-FACTORIAL HepG2 Assay for human Hypoxia Inducible Factor 1 (HIF1A) (AID 2282951). Conditions: HepG2 Attagene cis-factorial HIF1a reporter transcription; actives raise or lower the signal. In outline:
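Transient MRTU transfection of human HepG2 liver cells, 24 h compound treatment, then total RNA isolation, oligo(dT) reverse transcription, PCR amplification, fluorescent labelling and capillary electrophoresis of reporter fragments. Gain or loss relative to DMSO.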

Experiment [8] addresses Hepatocyte nuclear factor 6 (Homo sapiens) (UniProt Q9UBC0). The experiment can be described thus: ATG_HNF6_CIS: Attagene CIS-FACTORIAL HepG2 Assay for human Hepatocyte Nuclear Factor 6 (HNF6) (AID 2282952). Conditions: HepG2 Attagene cis-factorial HNF6 reporter transcription; actives raise or lower the signal. The essentials: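 Transiently transfected HepG2 cells expressing cis-regulated reporter transcription units were exposed to chemical for 24 h in a 24-well format. Reporter transcript abundance was determined by fluorescence capillary electrophoresis.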

Experiment [9] addresses Heat shock factor protein 1 (Homo sapiens) (UniProt Q00613). The experiment can be described thus: ATG_HSE_CIS: Attagene CIS-FACTORIAL HepG2 Assay for human Heat Shock Transcription Factor 1 (HSE) (AID 2282953). The following applies: HepG2 HSE cis-reporter, Attagene RNA transcription; actives raise or lower the signal. The essentials:
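Reporter mRNA induction in HepG2 is measured 24 h after dosing, using transiently transfected multiplexed cis-regulated reporter units. Signal comes from capillary electrophoresis of labelled RT-PCR products, with DMSO as negative control.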

Experiment [10] in a line: ATG_MRE_CIS: Attagene CIS-FACTORIAL HepG2 Assay for human Metal Responsive Element (MRE) (AID 2282954). The following applies: HepG2 MRE cis-reporter transcription, Attagene multiplex; actives raise or lower the signal. The essentials:
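After a 24 h chemical exposure, transiently transfected HepG2 cells yield RNA whose reporter sequences are amplified, FAM-labelled and sized by capillary electrophoresis. Curves are fitted bidirectionally relative to DMSO.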

Experiment [11] is described as follows: ATG_PBREM_CIS: Attagene CIS-FACTORIAL HepG2 Assay for human Phenobarbital-responsive Enhancer Module (PBREM) (AID 2282955). Conditions: HepG2 PBREM cis-reporter, Attagene multiplexed transcription; actives raise or lower the signal. In outline: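 Endogenous transcription factors in human liver HepG2 cells drive a PBREM cis-element reporter, whose transcript level after 24 h treatment is quantified by RT-PCR with capillary electrophoresis; activity fitted in both directions against DMSO.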

The target in experiment [12] is Paired box protein Pax-6 (Homo sapiens) (UniProt P26367). In words: ATG_Pax6_CIS: Attagene CIS-FACTORIAL HepG2 Assay for human Paired Box 6 (PAX6) (AID 2282956). The following applies: HepG2 CIS-FACTORIAL PAX6 reporter transcription, RNA readout; actives raise or lower the signal. In outline:
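Transient MRTU transfection of HepG2 → compound exposure 24 h → TriZol RNA, oligo(dT) RT → PCR, 6-FAM primer extension, HpaI cut → capillary electrophoresis; activity fitted both directions against DMSO.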

Experiment [13] in a line: ATG_PXRE_CIS: Attagene CIS-FACTORIAL HepG2 Assay for human Pregnane X Receptor Element (PXRE) (AID 2282957). Conditions: HepG2 Attagene CIS-FACTORIAL PXRE reporter, mRNA; actives raise or lower the signal. In outline: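 Cis-element reporter mRNA in human hepatoma HepG2 cells is measured 24 h post-dosing by RT-PCR, primer-extension labeling and capillary electrophoresis; gain or loss of signal is fitted relative to DMSO.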

Experiment [14] in a line: ATG_PPRE_CIS: Attagene CIS-FACTORIAL HepG2 Assay for human Peroxisome Proliferator-activated Response Element (PPRE) (AID 2282958). Conditions: HepG2 PPRE cis-element reporter, Attagene transcription factor profiling; actives raise or lower the signal. The essentials:
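HepG2, transient MRTU transfection (cis promoter elements, endogenous TFs). 24 h dosing. RNA → oligo(dT) RT → PCR → 6-FAM primer extension → HpaI digest → CE. Bidirectional fit vs DMSO.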

Experiment [15] can be described thus: ATG_RORE_CIS: Attagene CIS-FACTORIAL HepG2 Assay for human RAR-related Orphan Receptor Element (RORE) (AID 2282959). Conditions: HepG2 Attagene cis-factorial RORE reporter, mRNA; actives raise or lower the signal. In outline:
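Transient MRTU transfection of human HepG2 liver cells (FuGene 6); 24 h compound exposure; TriZol RNA, oligo(dT) RT, PCR, FAM labeling, HpaI cut, CE fragment analysis. DMSO = negative control/baseline.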

Experiment [16] can be described thus: ATG_Sox_CIS: Attagene CIS-FACTORIAL HepG2 Assay for human SRY-box transcription factor (SOX) (AID 2282960). Conditions: HepG2 Attagene cis-factorial SOX reporter, mRNA; actives raise or lower the signal. In outline:
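Endogenous factor activity in human liver HepG2 cells carrying transfected cis-regulated reporter units. RNA taken 24 h post-dose, reverse-transcribed, PCR-amplified and sized by capillary electrophoresis. Gain or loss of signal fitted relative to DMSO.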

For experiment [17], the target named is Transcription factor Sp1 (Homo sapiens) (UniProt P08047). In words: ATG_Sp1_CIS: Attagene CIS-FACTORIAL HepG2 Assay for human Specificity Protein 1 (Sp1) (AID 2282961). Conditions: HepG2 Sp1 cis-reporter transcription, actives raise or lower the signal. In outline:
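Transient MRTU-transfected HepG2, 24 h compound exposure. Total RNA → oligo(dT) RT → PCR of reporter → 6-FAM primer extension → HpaI digest → CE. Endpoint fitted both directions vs DMSO.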

Experiment [18] is described as follows: ATG_SREBP_CIS: Attagene CIS-FACTORIAL HepG2 Assay for human Sterol Regulatory Element Binding (SREBP) (AID 2282962). Conditions: HepG2 Attagene cis-factorial SREBP reporter, mRNA; actives raise or lower the signal. In outline: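 Transfected HepG2 (cis-regulated reporter library, endogenous TFs) → compound 24 h → total RNA → oligo(dT) RT → reporter-specific PCR → FAM primer extension, HpaI cut → CE fluorescence. Fit bidirectional vs DMSO.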

For experiment [19], the target named is Signal transducer and activator of transcription 3 (Homo sapiens) (UniProt P40763). In words: ATG_STAT3_CIS: Attagene CIS-FACTORIAL HepG2 Assay for human Signal Transducer and Activator of Transcription 3 (STAT3) (AID 2282963). Conditions: HepG2, Attagene cis-factorial STAT3 reporter transcription; actives raise or lower the signal. In outline:
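After a 24 h compound incubation, total RNA from MRTU-transfected HepG2 cells was converted to cDNA and reporter sequences PCR-amplified, labelled and profiled by capillary electrophoresis. Gain and loss of signal were referenced to DMSO.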

The nature of experiment [20]: ATG_TA_CIS: Attagene CIS-FACTORIAL HepG2 Assay for human TA Basal Promoter (AID 2282964). Conditions: HepG2 Attagene CIS-factorial TA basal promoter reporter; actives raise or lower the signal. In outline: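 Cis-factorial format in HepG2: reporters report endogenous factors, not chimeric Gal4 fusions. After 24 h treatment, reporter transcripts were measured by RT-PCR-capillary electrophoresis fluorescence, analysed bidirectionally versus DMSO.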

Chain of Bile acid receptor (Homo sapiens) (Q96RI1 whole entry, looked up, the tested form may be a part): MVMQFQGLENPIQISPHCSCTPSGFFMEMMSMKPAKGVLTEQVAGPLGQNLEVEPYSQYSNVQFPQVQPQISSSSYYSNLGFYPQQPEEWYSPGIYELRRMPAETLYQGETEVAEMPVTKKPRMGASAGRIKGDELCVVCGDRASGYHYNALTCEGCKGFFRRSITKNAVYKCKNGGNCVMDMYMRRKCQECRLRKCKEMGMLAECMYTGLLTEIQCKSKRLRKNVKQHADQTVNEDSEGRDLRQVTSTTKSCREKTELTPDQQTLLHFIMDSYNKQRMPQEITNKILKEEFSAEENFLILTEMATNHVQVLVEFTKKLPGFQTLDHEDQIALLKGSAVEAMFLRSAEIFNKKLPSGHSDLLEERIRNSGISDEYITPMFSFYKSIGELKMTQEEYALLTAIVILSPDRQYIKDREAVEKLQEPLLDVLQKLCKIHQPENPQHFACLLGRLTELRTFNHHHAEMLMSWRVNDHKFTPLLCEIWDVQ
Chain of Paired box protein Pax-6 (Homo sapiens) (P26367 whole entry, looked up): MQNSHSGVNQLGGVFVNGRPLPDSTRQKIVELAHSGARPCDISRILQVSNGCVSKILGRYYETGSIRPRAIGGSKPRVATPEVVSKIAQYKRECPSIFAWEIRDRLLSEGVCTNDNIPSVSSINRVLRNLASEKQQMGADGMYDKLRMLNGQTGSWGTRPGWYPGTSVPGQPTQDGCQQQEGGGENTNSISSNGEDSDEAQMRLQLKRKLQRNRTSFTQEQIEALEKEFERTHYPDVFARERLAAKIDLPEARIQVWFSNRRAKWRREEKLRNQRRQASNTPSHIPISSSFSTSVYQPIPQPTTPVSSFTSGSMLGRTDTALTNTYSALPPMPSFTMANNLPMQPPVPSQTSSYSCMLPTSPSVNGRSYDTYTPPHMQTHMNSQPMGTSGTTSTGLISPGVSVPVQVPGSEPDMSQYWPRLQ
Chain of Heat shock factor protein 1 (Homo sapiens) (Q00613 whole entry, looked up): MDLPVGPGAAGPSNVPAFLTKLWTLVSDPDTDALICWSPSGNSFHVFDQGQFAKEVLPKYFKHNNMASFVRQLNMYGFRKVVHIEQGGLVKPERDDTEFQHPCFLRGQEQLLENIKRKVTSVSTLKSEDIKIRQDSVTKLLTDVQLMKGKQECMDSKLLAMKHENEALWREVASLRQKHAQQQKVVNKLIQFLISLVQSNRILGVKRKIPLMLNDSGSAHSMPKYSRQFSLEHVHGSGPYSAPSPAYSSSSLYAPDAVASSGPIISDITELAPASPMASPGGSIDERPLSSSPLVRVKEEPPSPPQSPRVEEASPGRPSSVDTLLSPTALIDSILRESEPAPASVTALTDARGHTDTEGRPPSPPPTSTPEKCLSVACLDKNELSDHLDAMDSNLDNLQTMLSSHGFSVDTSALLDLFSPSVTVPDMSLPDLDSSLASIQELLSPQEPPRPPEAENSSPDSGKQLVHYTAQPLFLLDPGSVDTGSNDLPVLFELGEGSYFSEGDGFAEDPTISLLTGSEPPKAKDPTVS
Chain of Transcription factor Sp1 (Homo sapiens) (P08047 whole entry, looked up): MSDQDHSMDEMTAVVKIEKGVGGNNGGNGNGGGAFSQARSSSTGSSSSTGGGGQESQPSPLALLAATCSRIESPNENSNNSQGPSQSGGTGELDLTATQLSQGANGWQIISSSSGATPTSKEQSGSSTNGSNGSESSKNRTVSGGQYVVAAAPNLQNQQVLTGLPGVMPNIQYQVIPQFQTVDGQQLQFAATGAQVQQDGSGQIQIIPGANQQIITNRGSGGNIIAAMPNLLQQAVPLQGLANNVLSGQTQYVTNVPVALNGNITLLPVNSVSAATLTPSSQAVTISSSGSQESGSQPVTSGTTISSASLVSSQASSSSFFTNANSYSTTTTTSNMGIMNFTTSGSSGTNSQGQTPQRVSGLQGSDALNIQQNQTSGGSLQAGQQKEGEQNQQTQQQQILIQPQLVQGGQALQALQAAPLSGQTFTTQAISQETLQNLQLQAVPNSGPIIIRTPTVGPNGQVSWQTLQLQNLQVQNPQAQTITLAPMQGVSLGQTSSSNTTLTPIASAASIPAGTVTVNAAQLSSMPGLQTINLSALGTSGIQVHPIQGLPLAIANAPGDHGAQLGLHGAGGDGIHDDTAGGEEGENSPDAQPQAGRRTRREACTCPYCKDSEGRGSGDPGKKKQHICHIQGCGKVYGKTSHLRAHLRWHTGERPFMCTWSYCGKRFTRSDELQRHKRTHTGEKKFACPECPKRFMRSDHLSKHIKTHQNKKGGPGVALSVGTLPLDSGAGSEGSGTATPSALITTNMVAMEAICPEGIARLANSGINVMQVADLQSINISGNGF
Chain of Hypoxia-inducible factor 1-alpha (Homo sapiens) (Q16665 whole entry, looked up, the tested form may be a part): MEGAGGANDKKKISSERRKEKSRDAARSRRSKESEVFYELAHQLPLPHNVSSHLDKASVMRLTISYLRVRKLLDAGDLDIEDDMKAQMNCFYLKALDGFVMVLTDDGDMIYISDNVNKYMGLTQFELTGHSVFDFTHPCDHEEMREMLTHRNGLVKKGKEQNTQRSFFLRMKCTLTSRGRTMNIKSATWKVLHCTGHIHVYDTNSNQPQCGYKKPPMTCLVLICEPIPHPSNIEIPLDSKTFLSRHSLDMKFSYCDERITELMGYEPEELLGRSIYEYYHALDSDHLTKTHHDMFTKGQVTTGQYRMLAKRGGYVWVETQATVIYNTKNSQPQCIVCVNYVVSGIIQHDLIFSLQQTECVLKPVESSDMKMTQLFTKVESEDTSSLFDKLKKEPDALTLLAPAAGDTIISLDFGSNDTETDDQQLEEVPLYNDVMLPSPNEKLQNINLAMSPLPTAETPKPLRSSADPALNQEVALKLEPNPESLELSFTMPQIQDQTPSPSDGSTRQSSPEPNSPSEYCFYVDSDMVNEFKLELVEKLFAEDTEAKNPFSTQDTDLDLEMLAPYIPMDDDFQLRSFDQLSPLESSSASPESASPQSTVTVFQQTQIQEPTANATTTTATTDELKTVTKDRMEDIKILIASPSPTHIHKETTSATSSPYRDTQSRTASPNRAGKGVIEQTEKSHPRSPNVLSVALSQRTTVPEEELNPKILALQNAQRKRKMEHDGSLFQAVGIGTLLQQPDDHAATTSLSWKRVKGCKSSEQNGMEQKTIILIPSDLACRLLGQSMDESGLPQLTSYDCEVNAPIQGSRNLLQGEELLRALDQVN
Chain of Hepatocyte nuclear factor 6 (Homo sapiens) (Q9UBC0 whole entry, looked up): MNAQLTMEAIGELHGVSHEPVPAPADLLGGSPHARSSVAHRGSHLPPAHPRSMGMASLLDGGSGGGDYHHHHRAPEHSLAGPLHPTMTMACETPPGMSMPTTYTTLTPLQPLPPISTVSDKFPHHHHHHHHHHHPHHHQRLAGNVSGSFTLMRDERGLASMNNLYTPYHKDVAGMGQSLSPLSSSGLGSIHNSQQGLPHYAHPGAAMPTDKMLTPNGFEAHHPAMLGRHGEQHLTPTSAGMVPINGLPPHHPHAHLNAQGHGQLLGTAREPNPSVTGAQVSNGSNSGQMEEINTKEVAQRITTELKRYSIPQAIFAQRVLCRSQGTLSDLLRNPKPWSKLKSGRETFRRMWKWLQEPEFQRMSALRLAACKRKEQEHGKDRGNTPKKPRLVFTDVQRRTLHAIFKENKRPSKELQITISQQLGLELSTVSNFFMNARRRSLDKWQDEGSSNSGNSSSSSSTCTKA
Chain of Signal transducer and activator of transcription 3 (Homo sapiens) (P40763 whole entry, looked up): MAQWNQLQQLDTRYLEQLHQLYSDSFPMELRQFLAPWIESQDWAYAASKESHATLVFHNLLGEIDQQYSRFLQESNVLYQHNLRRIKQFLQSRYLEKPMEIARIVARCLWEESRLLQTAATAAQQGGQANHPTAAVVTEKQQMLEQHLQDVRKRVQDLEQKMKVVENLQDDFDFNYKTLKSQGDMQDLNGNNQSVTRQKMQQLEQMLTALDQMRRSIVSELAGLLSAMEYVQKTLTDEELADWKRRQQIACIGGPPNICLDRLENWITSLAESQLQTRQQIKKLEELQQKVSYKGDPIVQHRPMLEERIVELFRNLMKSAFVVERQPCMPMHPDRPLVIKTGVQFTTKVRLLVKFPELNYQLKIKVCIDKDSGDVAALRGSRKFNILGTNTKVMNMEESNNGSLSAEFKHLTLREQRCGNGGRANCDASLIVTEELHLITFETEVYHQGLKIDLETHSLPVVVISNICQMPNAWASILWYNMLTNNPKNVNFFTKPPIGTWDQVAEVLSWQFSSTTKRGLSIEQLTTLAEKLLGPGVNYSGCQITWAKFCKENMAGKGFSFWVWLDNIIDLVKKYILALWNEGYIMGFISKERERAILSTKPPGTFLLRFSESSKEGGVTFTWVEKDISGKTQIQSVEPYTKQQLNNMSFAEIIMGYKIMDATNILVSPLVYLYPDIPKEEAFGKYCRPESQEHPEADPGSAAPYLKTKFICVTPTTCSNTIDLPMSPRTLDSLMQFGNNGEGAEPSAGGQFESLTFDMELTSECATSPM

For the compound `Cc1cc(=O)[nH]c(=S)[nH]1`, the result in experiment [1], in experiment [2], in experiment [3], in experiment [4], in experiment [5] and in experiment [6] was inactive. In addition, the call in [7], in experiment [8], in experiment [9], in experiment [10], in experiment [11] and in experiment [12] was inactive. The call in experiment [13], in experiment [14], in experiment [15], in experiment [16], in experiment [17] and in experiment [18] was inactive. Also, the call in experiment [19] and in [20] was inactive.
With `COc1cc(/C=C/C(=O)CC(=O)/C=C/c2ccc(O)c(OC)c2)ccc1O`, the AC50 – broadly, the midpoint of the concentration-response curve, whichever way the signal moves – is 53.9 µM (active) in experiment [1]; 51 µM (active) in [2]; 33.4 µM (active) in [4]; 47.4 µM (active) in experiment [8]; 52.6 µM (active) in experiment [10]; 46.6 µM (active) in [12]. Also, the results for the AC50 in experiment [16], in [17] and in experiment [18] were 43.1 µM (active), 44.5 µM (active) and 56.8 µM (active), respectively. Further, the compound was classed as inactive in experiment [3], in experiment [5], in [6], in [7], in experiment [11] and in [14]. For the same compound, the outcome in experiment [15], in [19] and in [20] was inactive.
For the compound `C[Si]1(C)O[Si](C)(C)O[Si](C)(C)O[Si](C)(C)O1`, the outcome in experiment [1], in experiment [2], in experiment [4], in experiment [5], in experiment [6] and in [7] was inactive. Moreover, the call in [8], in [9], in [10], in [11], in [12] and in [14] was inactive. In addition, the result in [15], in experiment [16], in experiment [17], in experiment [18], in [19] and in experiment [20] was inactive. Moreover, in experiment [13], the AC50 is 26.6 µM (active).
On to `CCCCCCCCCCO`, for which the outcome in experiment [1], in experiment [2], in experiment [3], in experiment [4], in experiment [5] and in experiment [6] was inactive. Moreover, the call in experiment [7], in [9], in experiment [12], in experiment [15], in [16] and in [17] was inactive. Besides, the outcome in [18], in [19] and in experiment [20] was inactive. The AC50 in experiment [10] is 160 µM (active).
